Source: PubChem BioAssay
Wnt act: Wnt/beta-catenin pathway activators, primary screen, cell-based, plate reader, single point; Wnt/beta-catenin reporter cell assay, activator; activation, % at 9.35 µM; 1.2% of 300,000 active; AID 743398, 2014; in the data active = activation above about 30%, passing the limit was not always enough; inconclusive = no clear call, values can overlap the other calls;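 also: 0% = neutral control wells and 100% = positive control wells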
Rtt109 HAT inh: inhibitors of C. albicans Rtt109/Vps75 HAT, primary screen, biochemical, ThioGlo CoA-SH fluorescence, plate reader | inhibition, % at 34.9 µM | AID 540336, 2011 | 0.16% of 330,000 active | purified Rtt109/Vps75, 4 h;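 active = inhibition of at least 50% in every replicate; inconclusive = best replicate reaches 50% inhibition but some replicates fall short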
Target sequence (Q5AAJ8 whole entry, looked up): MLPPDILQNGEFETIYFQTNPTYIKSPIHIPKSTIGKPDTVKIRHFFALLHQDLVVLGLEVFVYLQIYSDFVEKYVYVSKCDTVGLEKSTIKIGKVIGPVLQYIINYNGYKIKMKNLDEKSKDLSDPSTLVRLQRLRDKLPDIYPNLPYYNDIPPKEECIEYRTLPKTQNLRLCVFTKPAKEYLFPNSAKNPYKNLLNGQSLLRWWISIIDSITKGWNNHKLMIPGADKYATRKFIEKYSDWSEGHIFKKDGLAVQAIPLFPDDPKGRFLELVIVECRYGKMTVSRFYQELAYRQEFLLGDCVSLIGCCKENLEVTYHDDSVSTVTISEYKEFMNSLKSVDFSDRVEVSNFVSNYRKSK
C2C12 statin: suppressors of statin myotoxicity in C2C12 myotubes, primary screen, cell-based, single point, plate reader | C2C12 myotubes + simvastatin, ATP luminescence, 48 h; scaled: DMSO 0, geranylgeraniol control 100 | rescue of ATP level, % at 7.49 µM | 0.78% of 330,000 active | AID 602340, 2012;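 active = mean ATP rescue above about 67%, or every replicate alone reaching that limit, limit read from the data, passing the limit was not always enough; inconclusive = no clear call, values can overlap the other calls; inactive = mean under the limit and some replicate under it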;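 also: myotubes were challenged with 10 µM simvastatin during compound exposure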
MITF TRPM1 HTS: activators of MITF-driven TRPM1 promoter reporter, primary screen, cell-based, SK-MEL-5, luciferase, single point; activation, % at 12.5 µM; 0.75% of 300,000 active; SK-MEL-5 TRPM1-promoter luciferase, 24 h; % of positive control, neutral wells = 0;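 active = mean activation of at least 80% with every replicate also reaching 80%; inconclusive = mean reaches 80% but some replicate falls short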;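 also: 0% = neutral control wells and 100% = parthenolide positive control wells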
esBAF inh: Bmi1 luciferase reporter increase in mESCs, primary screen, esBAF inhibitor project, mouse ES cells, Bmi1 luciferase knock-in, single point | AID 602393, 2012 | reporter increase, % at 12.5 µM | 2% of 350,000 active | 24 h; 100% = twice the neutral-well signal; in the data active = activation above about 40%; inconclusive = no clear call, values can overlap the other calls;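 also: 0% = median of the plate's neutral control wells and 100% = double that signal; a rise in the Bmi1 reporter signal indicates esBAF inhibition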
An asterisk follows results filed as active; ? = inconclusive; . = no result shown. Most compounds without a hit are left out; they make up all but 3.1% or so of the library.

SMILES | Wnt act | Rtt109 HAT inh | C2C12 statin | MITF TRPM1 HTS | esBAF inh
O=C(c1cnn(-c2ccccc2)c1)c1cc(F)ccc1O | 14 | 1 | 1 | 66 | 89*
O=C([C@H]1[C@H](CO)[C@H]2Cn3c(ccc(-c4ccccc4)c3=O)[C@@H]1N2)N1CCCCC1 | . | . | -47 | . | 3
CCCC#Cc1ccc2c(c1)O[C@H](CN(C)C(=O)NC(C)C)[C@@H](C)CN([C@@H](C)CO)S2(=O)=O | . | . | 4 | . | 4
C[C@H]1CN([C@@H](C)CO)C(=O)Cc2cc(NC(=O)CCCCCC(=O)Nc3ccccc3N)ccc2O[C@H]1CN(C)Cc1ccc(Cl)c(Cl)c1 | . | . | 105* | . | -20
COc1ccc2oc(C(=O)Nc3ccc(C)cn3)c(C)c2c1 | 38* | -1 | -6 | 76 | ?
Cc1cc(C)c(C(=O)CSc2nnc(N)s2)cc1C | 3 | -1 | . | 13 | .
C[C@@H]1CN([C@H](C)CO)C(=O)c2cc(NC(=O)Cn3cnnn3)ccc2O[C@@H]1CN(C)Cc1ccc(C(=O)Nc2ccccc2N)cc1 | . | . | 105* | . | -3
Cc1noc(C)c1NC(=O)N(C)C[C@@H]1Oc2ccc(NC(=O)C3CC3)cc2CC(=O)N([C@H](C)CO)C[C@H]1C | . | . | 9 | . | 7
O=C(NOCc1ccccc1)c1ccccc1 | 32* | -8 | 12 | 34 | -18
NC(=O)c1c(NC(=O)c2ccc(F)cc2)sc2c1CCC2 | -1 | -14 | -28 | . | 17
O=C(COc1ccc2c(c1)CCC2)Nc1ccccn1 | 12 | -5 | -8 | -50 | 51*
CCCC(CCC(=O)Nc1ccc(C(=O)OCC)cc1)C(=O)O (stereo not given) | 0 | 1 | 105* | -5 | -2
O=C(NC(=S)Nc1ccccc1)c1cccs1 | 29 | -5 | -8 | 101* | 78*
C[C@@H]1CN([C@@H](C)CO)C(=O)c2cc(C3=CCCC3)cnc2O[C@@H]1CN(C)Cc1cccnc1 | . | . | -6 | . | -4
Cc1ccc(C(=O)Cc2cc3ccccc3oc2=O)c(C)c1 | 0 | -14 | . | 34 | .
Cc1ccc(S(=O)(=O)Nc2ccc3c(c2)C(=O)N([C@@H](C)CO)C[C@@H](C)[C@H](CN(C)C(=O)CCCN(C)C)OCCCC[C@H](C)O3)cc1 | . | . | . | . | 0
COc1ccc(-c2csc(-n3ncc(C(=O)O)c3C(F)(F)F)n2)cc1 | 9 | -6 | 9 | 42 | ?
Nc1c(-c2ccccc2)cnn1-c1ccccc1 | 28 | 2 | -14 | 79 | 23
CNC[C@@H]1Oc2ccc(NC(=O)CCN3CCOCC3)cc2C(=O)N([C@H](C)CO)C[C@H]1C | . | . | -37 | . | -3
Cc1ccc(NC(=O)CN2C(=O)COc3ccc(C)cc32)nc1 | -2 | 0 | 81* | -6 | -9
C[C@H](CO)N1C[C@H](C)[C@H](CN(C)C(=O)CCC(F)(F)F)OCCCC[C@H](C)Oc2ccc(NC(=O)NC3CCCCC3)cc2C1=O | . | . | . | . | -1
COc1ccccc1OCCSc1nc2ccccc2c(=O)[nH]1 | 44* | 0 | -5 | 52 | 64*
CCCCc1c(C)nn(-c2nnc3c4ccccc4n(C)c3n2)c1C | . | 12 | -30 | 49 | 48*
O=C(O)c1cc(N/N=C/c2ccncc2)ccc1Cl | 2 | 0 | -8 | -15 | 0
Cc1csc(NC(=O)c2sccc2C)n1 | 48* | 1 | -32 | 30 | 2
SMILES | Wnt act | Rtt109 HAT inh | C2C12 statin | MITF TRPM1 HTS | esBAF inh
Cc1ccc(S(=O)(=O)Nc2ccc3c(c2)CC(=O)N([C@H](C)CO)C[C@@H](C)[C@@H](CN(C)Cc2ccc(Cl)c(Cl)c2)O3)cc1 | . | . | 116* | . | 1
O=C(O)c1c2c(nc3ccccc13)/C(=C/c1ccc(O)cc1)CC2 | -1 | . | . | -27 | .
Cc1ccc2c(c1)c1c(n2C)-c2[nH]ncc2CC1 | 41* | -9 | -1 | . | 22
CC1CCC2(CC1)Nc1ccccc1C(=O)N2c1ccccc1 (stereo not given) | 15 | -8 | . | 53 | .
C[C@@H]1CN([C@H](C)CO)C(=O)c2cc(NC(=O)Nc3cccc4ccccc34)ccc2O[C@@H](C)CCCCO[C@@H]1CN(C)S(=O)(=O)c1ccc(F)cc1 | . | . | 4 | . | -3
Cc1cc(NC(=O)Nc2cc(C)nn2-c2ccccc2)n(-c2ccccc2)n1 | . | . | -11 | 6 | 0
C=CCNC(=O)c1ccc2nc(Cc3ccc(OC)cc3)oc2c1 | 16 | -3 | -5 | . | 89*
COc1ccc2oc(C(=O)Nc3nc(C)cs3)c(C)c2c1 | 51* | 10 | -20 | 79 | 22
O=C([C@@H]1[C@@H](CO)[C@@H]2Cn3c(ccc(-c4cccnc4)c3=O)[C@H]1N2CC1CC1)N1CCCCC1 | . | . | -16 | . | -2
Cc1ccc2nc(-c3ccc(NC(=S)NC(=O)C(C)C)cc3)sc2c1 | 23 | 4 | -22 | 96* | 39
C[C@H]1CN([C@@H](C)CO)C(=O)c2cc(C#CC3CCCCC3)cnc2O[C@H]1CN(C)S(=O)(=O)c1ccc(F)cc1 | . | . | -131 | . | -8
Cc1ccc(N2C(=O)c3ccc(C(=O)Nc4cccnc4)cc3C2=O)c(C)c1 | -1 | -1 | 90* | -8 | 21
Cc1ccc(NS(=O)(=O)c2ccc(-n3cccn3)cc2)cc1Cl | -1 | . | 41 | . | 7
Cc1cc(C)c(NC(=O)COC(=O)C23CC4CC(CC(O)(C4)C2)C3)c(Cl)c1 | 4 | 0 | -7 | 0 | 4
[O-][n+]1c2ccccc2c2n1CCN1CCOC21c1ccc(Cl)cc1 (stereo not given) | ? | 2 | 4 | 4 | 60*
COC(=O)CCCNC(=O)c1ccc2oc(CCCc3ccccc3)nc2c1 | 6 | -4 | 10 | 24 | 38
Cc1ccc(C(=O)Nc2ccc3ccccc3n2)cc1 | 36* | 0 | -44 | 41 | 6
O=C(Nc1ccc(Cl)cc1)N[C@@H]1CC[C@@H](CCNS(=O)(=O)c2ccccc2F)O[C@H]1CO | . | . | -8 | . | -1
NC(=S)c1ccc(OCCCc2ccccc2)cc1 | 37* | . | 6 | . | 71*
C[C@H](CO)N1C[C@H](C)[C@@H](CN(C)Cc2cccnc2)Oc2ncc(C#CC3(O)CCCC3)cc2C1=O | . | . | 29 | . | 6
COc1cccc(C(=O)Nc2sc3c(c2C(=O)O)CCCC3)c1 | 26 | -9 | -38 | 7 | 55*
CN(C)C(CNC(=O)c1cc2ccccc2oc1=O)c1ccccc1 (stereo not given) | 29 | -1 | 2 | 99* | 51*
C[C@@H]1CN([C@@H](C)CO)C(=O)c2cc(NC(=O)C3CCCCC3)ccc2O[C@@H]1CN(C)Cc1ccc(C(F)(F)F)cc1 | . | . | . | . | -4
Cc1ccc(C)c(NC(=O)c2cc(-c3ccccc3O)n[nH]2)c1 | 5 | -1 | -43 | 56 | 65*
Cc1onc(-c2ccccc2Cl)c1C(=O)N1CCCCC1 | -3 | 2 | 6 | 7 | 8
CCCNC(=O)Nc1cccc(C(=O)OC)c1 | 34* | -4 | . | 5 | .
COc1ccc(CN2CCN(C(=O)c3cccc4ccccc34)CC2)cc1Br | 0 | 12 | -6 | . | -1
O=C1OCCC1Sc1nc2ccccc2s1 (stereo not given) | . | -1 | 12 | -1 | 4
